This is an account of results in PubChem BioAssay (NCATS).

Values joined by “and” are separate entries in the source; they are usually repeats but may differ in a detail not shown here. Identical values can stand only once. A number with no mark means an inactive call. Results filed as inconclusive are left out. Active and inactive are the calls of the source. Unless noted, calls come from the whole dose curve; as a rule, active = well fitted curve in the direction sought with a large enough effect; inconclusive = small, poorly fitted or top-dose-only effect, or another doubt; inactive = no such curve, though single readings can be large; an effect the other way counts as inactive or inconclusive.

Experiment [1] can be described thus: Cell Viability - Hek293 (AID 427;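 active = compounds whose dose-response curve shows a full or clear partial loss of cell viability, called from curve shape rather than a numeric limit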;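 note: potency is the fitted concentration of half-maximal effect; cells exposed to compound for 40 hours at 37 °C before reading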). Particulars: qHTS. The essentials: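 HEK293 cells in complete medium were exposed to compound for 40 hr at 37 °C, then cellular ATP was read by CellTiter-Glo luminescence. Data were normalized to DMSO (basal) and 100 uM tamoxifen (100% inhibition), and AC50 came from Hill fits.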
Background: Quantitative high-throughput screening tests each substance at several concentrations.

The nature of experiment [2]: Cell Viability - N2a (AID 540).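 Note: plate controls were DMSO alone for no effect and tamoxifen control for full effect; nearly all actives have a fitted effect of over 45% in size.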 Particulars: N2a mouse neuroblastoma cell viability; activity change, negative = cytotoxicity: at 92.2 µM (top of the series). The essentials:
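CellTiter-Glo ATP luminescence, read 20 min after reagent at room temperature, reported viability following 40 h compound treatment at 37 °C. N2a mouse neuroblastoma cells seeded 1500/well; Hill equation gave AC50.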

The target in experiment [3] is Thyroid hormone receptor beta (Homo sapiens) (UniProt P10828). Put plainly: qHTS assay for small molecule agonists of thyroid hormone receptor beta signaling (AID 588545; calls by dose curve;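 note: 0% = DMSO only and 100% = 10 nM T3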). Particulars: TR-UAS-bla GripTite HEK 293, beta-lactamase ratio, agonist mode, 18 h; series mostly up to 76.7 µM. The method in brief:
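TR-UAS-bla-GripTite HEK 293 cells in medium with 2% charcoal/dextran FBS, 0.1 mM NEAA and 1 mM sodium pyruvate were treated with titrated compounds for 18 hrs at 37 C. Beta-lactamase reporter was read with CCF4 dye (ex 405, em 460/530 nm); EC50 from Hill fits.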

The nature of experiment [4]: qHTS assay for small molecule agonists of the antioxidant response element (ARE) signaling pathway (AID 651741; active = well fitted activation curve with a large enough effect in the signal ratio; the % refers to the signal ratio; note: potency is the fitted concentration of half-maximal effect; for activation: % of control where 0% means no effect). Particulars: HepG2 ARE-bla reporter, beta-lactamase FRET ratio, 16 h; series mostly up to 96 µM. The method in brief: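 Stably integrated ARE-beta-lactamase reporter HepG2 cells; 16 h compound incubation, 37 C; LiveBLAzer FRET substrate 2 h at room temperature; fluorescence intensity.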

Experiment [5] is described as follows: qHTS assay for environmental chemicals that activate the Aryl hydrocarbon Receptor (AhR) signaling pathway (AID 651777). For activation: % of control where 0% means no effect. Note: nearly all actives have a fitted effect of over 15% in size. Note: potency is the fitted concentration of half-maximal effect. Particulars: 1A2-DRE human hepatoma cells, luciferase, 24 h; activation: active compounds read high. The method in brief:
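Following a 24 hr incubation with test chemicals at 37 C and 5% CO2, 1A2-DRE human hepatoma cells received One-Glo reagent; after 30 min at room temperature, luciferase output reflected CYP1A2 induction via AhR.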

Experiment [6] deals with Nuclear receptor ROR-gamma (Homo sapiens) (UniProt P51449). Put plainly: qHTS assay for small molecule antagonists of the retinoid-related orphan receptor gamma (ROR-gamma) signaling pathway (AID 651802). Note: nearly all actives have a fitted effect of over 60% in size. Note: potency is the fitted concentration of half-maximal effect. Particulars: ROR-gamma antagonist cell reporter assay; series mostly up to 92.2 µM. The method in brief: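 Luminescence (One-Glo, 30 min RT) measured 16 h after compound addition and doxycycline induction at 37C. Reporter: RORE-luciferase under TET-inducible ROR-gamma in CHO cells.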
Sequence of Nuclear receptor ROR-gamma (Homo sapiens) (P51449 whole entry, looked up): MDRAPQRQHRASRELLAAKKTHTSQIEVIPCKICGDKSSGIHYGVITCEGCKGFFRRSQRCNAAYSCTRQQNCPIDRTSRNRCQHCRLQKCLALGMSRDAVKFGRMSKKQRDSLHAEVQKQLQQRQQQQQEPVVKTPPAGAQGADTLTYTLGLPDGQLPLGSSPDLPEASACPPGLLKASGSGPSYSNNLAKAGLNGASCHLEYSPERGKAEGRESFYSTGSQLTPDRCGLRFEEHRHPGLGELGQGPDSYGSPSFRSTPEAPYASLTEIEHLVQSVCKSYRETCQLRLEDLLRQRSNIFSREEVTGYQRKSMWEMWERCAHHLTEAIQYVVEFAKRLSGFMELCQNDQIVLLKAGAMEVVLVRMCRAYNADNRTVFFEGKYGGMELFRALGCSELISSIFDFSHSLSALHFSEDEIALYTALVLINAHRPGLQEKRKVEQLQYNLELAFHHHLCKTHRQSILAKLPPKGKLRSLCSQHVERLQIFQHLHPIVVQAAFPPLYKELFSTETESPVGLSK

Experiment [7] can be described thus: Cell Viability - SK-N-SH (AID 435; calls by dose curve;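 note: potency is the fitted concentration of half-maximal effect; compound exposure lasted 40 h at 37 °C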). Particulars: SK-N-SH neuroblastoma cell viability qHTS. The method in brief: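 Cells seeded at 1500 per well and incubated 5 hr at 37 °C. Compound added, then 40 hr at 37 °C. CellTiter-Glo added, 20 min at room temperature, luminescence read.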
Experiment [8] in a line: Cell Viability - LYMP2-015 (AID 971).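 Note: 0% = DMSO only and full effect = 92 µM tetraoctylammonium bromide; nearly all actives have a fitted effect of over 55% in size.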 Particulars: LYMP2-015 lymphoblastoid cell viability; series mostly up to 92.2 µM. The essentials: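 Cytotoxicity readout: decrease in intracellular ATP (CellTiter-Glo luminescence) in 2500 LYMP2-015 lymphoblastoid cells/well after 24 h compound exposure at 37 C. Concentration-response data fitted with the standard Hill equation to give AC50.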

Experiment [9] is described as follows: Cell Viability - LYMP2-010 (AID 981). Note: % is set by controls: 0 for no effect and ±100 for the full control effect; nearly all actives have a fitted effect of over 55% in size. Particulars: LYMP2-010 lymphoblastoid cell viability, qHTS; series mostly up to 92.2 µM. The method in brief:
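CellTiter-Glo ATP luminescence measured cytotoxicity after 24 h compound exposure at 37 C. LYMP2-010 cells were seeded at 2500/well, with tetraoctylammonium bromide as control; concentration-response curves gave AC50 values by the Hill equation.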

Experiment [10] can be described thus: Cell Viability - LYMP2-022 (AID 987).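 For viability change, negative = cytotoxic: 0% = DMSO alone and full effect = tetraoctylammonium bromide at 92 µM.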 Note: nearly all actives have a fitted effect of over 55% in size. Note: potency is the fitted concentration of half-maximal effect. Particulars: LYMP2-022 lymphoblastoid cell viability; series mostly up to 92.2 µM. The method in brief:
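Cytotoxicity read as decreased cellular ATP (CellTiter-Glo luminescence, 30 min room temperature) after 24 hours compound exposure of 2500 lymphoblastoid LYMP2-022 cells/well at 37 C. Concentration-response data fitted with standard Hill equation for AC50.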

For experiment [11], the target named is Vitamin D3 receptor (Homo sapiens) (UniProt P11473). Put plainly: qHTS assay for small molecule antagonists of vitamin D receptor signaling (AID 588541; calls by dose curve;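 note: receptor activated by calcitriol during compound treatment; % is set by controls: 0 for no effect and ±100 for the full control effect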). Particulars: HEK293T VDR-UAS-bla, beta-lactamase ratio, antagonist mode; series mostly up to 76.7 µM. The essentials:
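VDR-UAS-bla HEK293T cells in 2% charcoal-stripped FBS were stimulated with 1-alpha,25-dihydroxyvitamin D3 (3 nM final) plus compound for 16 h at 37 C. The beta-lactamase CCF4 readout was normalized to 50 nM agonist and DMSO, and Hill fits gave IC50.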

Experiment [12] shares this target. Put plainly: qHTS assay for small molecule agonists of vitamin D receptor signaling (AID 588543; calls by dose curve;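 note: 0% = DMSO basal and 100% = reference agonist control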). Particulars: HEK293T VDR-UAS-bla, beta-lactamase ratio, 16 h; series mostly up to 76.8 µM. The method in brief:
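qHTS in agonist mode: compound titrations stimulate a VDR-driven β-lactamase reporter in HEK293T cells over 16 h at 37 °C. Response normalized to 50 nM 1α,25-dihydroxyvitamin D3 = 100%, DMSO = 0%; Hill fitting gives EC50 and maximal response.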

Experiment [13] deals with Tumor necrosis factor (Homo sapiens) (UniProt P01375). Put plainly: qHTS assay to identify small molecules that stimulate Tumor Necrosis Factor-alpha (TNF-alpha) secretion (AID 651757; active = well fitted curve in the direction sought with a large enough effect in the signal ratio; the % refers to the signal ratio; note: 0% is about no effect). Particulars: Human cells, HTRF 665/615 ratio; series mostly up to 92.2 µM. The essentials:
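Secreted TNF-alpha quantified by TR-FRET sandwich of two labeled anti-TNF-alpha antibodies, incubated 3 hr at room temperature. Preceded by 17 hr, 37 C compound treatment of THP-1 cells at 3000 cells/well.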

Experiment [14] is described as follows: qHTS assay for small molecule agonists of the antioxidant response element (ARE) signaling pathway measured by Nrf2-dependant transcriptional activity (AID 720636; active = well fitted curve in the direction sought with a large enough effect in the repeat runs; an effect the other way counts as inactive or inconclusive;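 note: HepG2 cells with an ARE-driven luciferase reporter; % of control where 0% means no effect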). Particulars: ARE-luc HepG2, Nrf2 luciferase reporter, 16 h; series mostly up to 92.4 µM. The essentials:
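ONE-Glo luminescence, read 30 min after reagent addition at room temperature, reflected ARE reporter activity in HepG2 cells that had been incubated with compound for 16 hr at 37 C in 1% dialyzed FBS.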

Experiment [15] can be described thus: qHTS assay for small molecule activators of the human pregnane X receptor (PXR) signaling pathway (AID 720659; call rule not given here; note: 0% is about no effect). Particulars: DPX-2 HepG2 CYP3A4-luciferase, 24 h; series mostly up to 92.3 µM.
Experiment [16] is described as follows: Cell Viability - SH-SY5Y (AID 544).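 Note: 0% = DMSO alone and -100% = 100 µM tamoxifen; nearly all actives have a fitted effect of over 55% in size.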 Particulars: SH-SY5Y neuroblastoma cell viability; viability change, negative = cytotoxic: at 92.2 µM (top of the series). The method in brief:
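Cytotoxicity measured via ATP-dependent luciferase luminescence (CellTiter-Glo) following 40 h, 37 °C exposure of 1500 SH-SY5Y cells per well. Concentration-response data were fitted with the standard Hill equation to give AC50.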

Experiment [17] in a line: Cell Viability - LYMP2-009 (AID 968). Particulars: LYMP2-009 lymphoblastoid cell viability; series mostly up to 92.2 µM.
Experiment [18] is described as follows: Cell Viability - LYMP2-017 (AID 972). Particulars: LYMP2-017 lymphoblastoid cell viability; series mostly up to 92.2 µM. The essentials: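 CellTiter-Glo luminescence (cellular ATP, 30 min RT) measured cytotoxicity after 24 hr compound treatment at 37 C. Cells were a human lymphoblastoid line, LYMP2-017, plated at 2500/well and incubated 5 hr first; concentration-response fitted with Hill equation for AC50.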

The target of experiment [19] is Nuclear receptor subfamily 1 group I member 2 (Rattus norvegicus) (UniProt Q9R1A7). The experiment in a line: qHTS assay for small molecule activators of the rat pregnane X receptor (rPXR) signaling pathway (AID 651751; call rule not given here; note: 0% is about no effect). Particulars: rPXR reporter cells, luciferase (One-Glo), 24 h.
Sequence of Nuclear receptor subfamily 1 group I member 2 (Rattus norvegicus) (Q9R1A7 whole entry, looked up): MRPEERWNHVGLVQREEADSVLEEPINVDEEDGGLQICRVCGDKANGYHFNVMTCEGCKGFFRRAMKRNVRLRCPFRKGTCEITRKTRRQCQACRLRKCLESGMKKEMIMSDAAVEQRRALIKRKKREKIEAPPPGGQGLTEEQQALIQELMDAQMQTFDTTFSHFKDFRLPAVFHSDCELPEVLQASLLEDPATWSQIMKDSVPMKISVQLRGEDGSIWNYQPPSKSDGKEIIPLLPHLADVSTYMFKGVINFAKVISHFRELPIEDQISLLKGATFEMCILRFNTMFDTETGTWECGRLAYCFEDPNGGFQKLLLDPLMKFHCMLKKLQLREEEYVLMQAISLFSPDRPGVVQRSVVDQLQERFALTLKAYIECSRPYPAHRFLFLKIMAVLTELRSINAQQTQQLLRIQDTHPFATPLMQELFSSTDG

Sequence of Tumor necrosis factor (Homo sapiens) (P01375 whole entry, looked up): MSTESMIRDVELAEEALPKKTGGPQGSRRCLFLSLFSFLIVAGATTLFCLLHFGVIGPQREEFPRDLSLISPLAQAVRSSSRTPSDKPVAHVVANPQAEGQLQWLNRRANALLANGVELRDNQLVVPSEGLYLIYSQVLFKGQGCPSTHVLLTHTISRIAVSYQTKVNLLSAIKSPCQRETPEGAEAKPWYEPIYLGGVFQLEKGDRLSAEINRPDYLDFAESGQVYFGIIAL
Sequence of Vitamin D3 receptor (Homo sapiens) (P11473 whole entry, looked up): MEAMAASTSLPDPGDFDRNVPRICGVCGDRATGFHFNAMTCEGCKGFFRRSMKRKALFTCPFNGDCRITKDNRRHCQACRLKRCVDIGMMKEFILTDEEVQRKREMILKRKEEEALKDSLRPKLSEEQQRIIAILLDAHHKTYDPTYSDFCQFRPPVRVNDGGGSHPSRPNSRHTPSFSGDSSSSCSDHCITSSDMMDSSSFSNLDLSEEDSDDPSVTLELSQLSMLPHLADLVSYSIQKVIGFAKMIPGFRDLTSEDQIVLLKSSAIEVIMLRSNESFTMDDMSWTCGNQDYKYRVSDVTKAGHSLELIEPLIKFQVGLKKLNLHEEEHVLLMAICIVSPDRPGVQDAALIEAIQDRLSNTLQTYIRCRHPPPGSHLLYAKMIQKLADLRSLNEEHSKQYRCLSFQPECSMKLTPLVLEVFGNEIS
Sequence of Thyroid hormone receptor beta (Homo sapiens) (P10828 whole entry, looked up): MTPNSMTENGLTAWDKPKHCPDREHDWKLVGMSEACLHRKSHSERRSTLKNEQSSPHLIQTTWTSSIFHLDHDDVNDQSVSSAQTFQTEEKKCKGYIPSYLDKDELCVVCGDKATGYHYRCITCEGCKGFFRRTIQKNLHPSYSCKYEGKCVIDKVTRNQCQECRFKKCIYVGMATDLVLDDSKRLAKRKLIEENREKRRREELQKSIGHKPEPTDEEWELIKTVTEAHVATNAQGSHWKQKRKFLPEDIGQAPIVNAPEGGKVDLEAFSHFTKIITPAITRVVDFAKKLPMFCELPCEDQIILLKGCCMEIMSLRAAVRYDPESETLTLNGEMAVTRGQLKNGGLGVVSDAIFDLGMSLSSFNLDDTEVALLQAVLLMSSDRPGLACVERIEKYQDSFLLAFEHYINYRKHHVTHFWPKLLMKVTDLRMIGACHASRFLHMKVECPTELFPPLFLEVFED

Take `Nc1ccc2c(c1)C(=O)c1ccccc1C2=O`: the Potency in experiment [1] was above 92 µM; in [4], 10.6 µM (active) and 48.6 µM (active); in [5] it was 14.1 µM (active) and 44.7 µM (active). Further, the activity change, negative = cytotoxicity in experiment [2] is -27.2%. Moreover, the Potency result in experiment [3] and in experiment [6] was “inactive” each time.
For the compound `O=C1OC(=O)c2ccccc21`, the Potency in experiment [1] and in experiment [7] was above 92 µM each time. For the same compound, in experiment [2], the activity change, negative = cytotoxicity is -28.6%. For the same compound, the Potency result in experiment [8], in experiment [9], in experiment [10], in [11], in [12] and in experiment [4] was “inactive” each time. For the same compound, the Potency entry in [13] and in experiment [14] was “inactive” each time. Also, in experiment [15], the result was inactive.
As for `O=[N+]([O-])c1cccc(I)c1`, the Potency in experiment [1] and in experiment [7] was above 92 µM each time. Further, in experiment [2], the activity change, negative = cytotoxicity is -10.4%. The Potency entry in experiment [16], in [17], in [8], in [18], in experiment [9] and in [10] was “inactive” in each case. Further, the Potency result in [11], in experiment [12], in experiment [3], in [4], in experiment [13] and in experiment [6] was “inactive” in each case. Also, the Potency result in [14] was “inactive”. Moreover, in experiment [5], the activation was 0.159%. The max response in experiment [19] is -1.98%. Also, the outcome in [15] was inactive.
As to `CCCCC(CC)COP(=O)(OCC(CC)CCCC)OCC(CC)CCCC` (configuration not stated), the Potency in experiment [7] was above 92 µM. Further, the Potency entry in experiment [16], in experiment [17], in [8], in [18], in experiment [9] and in [10] was “inactive” in each case. In addition, the Potency entry in experiment [11], in experiment [12], in experiment [3], in [13], in experiment [6] and in experiment [14] was “inactive” in each case. Also, in experiment [5], the activation was -1.66%. Further, the max response in experiment [19] is 1.51%. In addition, in [15], the compound was classed as inactive.
In the case of `Nc1ccc(N)c(Cl)c1`, in experiment [2], the activity change, negative = cytotoxicity was 3.89%. Also, in [16], the viability change, negative = cytotoxic is -99% (active). The Potency entry in experiment [18], in experiment [11], in experiment [12], in [3] and in [6] was “inactive” in each case. For the same compound, the Potency in [10] was 39.8 µM (active); in experiment [4] it was 23.7 µM (active). The max response in experiment [19] was -1.32%. The compound was classed as inactive in experiment [15].
As to `Nc1cnn([C@@H]2O[C@H](CO)[C@@H](O)[C@H]2O)c(=O)n1`, the Potency in experiment [1] was above 92 µM; in [7] it was above 92 µM; in [6], 5.31 µM (active). Moreover, the activity change, negative = cytotoxicity in [2] was 8.82%. Also, the Potency result in experiment [16], in [17], in experiment [8], in [18], in experiment [9] and in experiment [10] was “inactive” each time. The Potency result in experiment [11], in [12], in [3], in experiment [4], in experiment [13] and in experiment [14] was “inactive” throughout. In addition, in experiment [19], the max response was 3.54%. For the same compound, the result in experiment [15] was inactive.
